As a reminder, the inhibition is the change of the read-out against control, counted positive when it falls.

Unmarked numbers belong to inactive results. Active and inactive are the calls of the source.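 The calls were made as follows, unless noted: active = inhibition above 50%; inactive = the rest.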

Test system in one assay: not listed separately
As to the kind of experiment: antimalarial activity against Dd2 strain (AID 2302;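 active = growth inhibition above 50% at the single 2 µM test dose, taken to imply half-maximal potency below 2 µM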;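 also: 0% = DMSO untreated growth and 100% = chloroquine plus artemisinin killed control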). The settings on record: P. falciparum Dd2 in RBCs, LDH growth readout, 72 h; at 2 µM; hits give high values.
As to `CN(C)c1cc2c(Nc3ccc4nc(Cc5ccccc5)[nH]c4c3)ncnc2cn1`, the growth inhibition is 29%.

As to `Cc1ccc(O)cc1Nc1ccnc2cc(-c3ccccn3)ccc12`, the growth inhibition was 98% (active).

Consider `Nc1ncnc2occ(-c3ccc(NC(=O)Nc4cc(C(F)(F)F)ccc4F)cc3)c12`, for which the growth inhibition is 99% (active).

Test system in another assay: not listed separately
Put plainly: HepG2 cytotoxicity, primary screen, cytotoxicity control for P. falciparum antimalarial project, cell-based, ATP luminescence (AID 2303).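 Also: 0% = DMSO wells and 100% = digitonin-killed cells.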 Conditions: HepG2 viability, 24-48 h, at 10 µM, hits give high values.
For `CN(C)c1cc2c(Nc3ccc4nc(Cc5ccccc5)[nH]c4c3)ncnc2cn1`, the inhibition was 11%.

In the case of `Cc1ccc(O)cc1Nc1ccnc2cc(-c3ccccn3)ccc12`, the inhibition is 6%.

Consider `Nc1ncnc2occ(-c3ccc(NC(=O)Nc4cc(C(F)(F)F)ccc4F)cc3)c12`, for which the inhibition is 57% (active).

In the next assay the target is L-lactate dehydrogenase (Plasmodium falciparum (isolate CDC / Honduras)) (UniProt Q27743). As to the kind of experiment: PfLDH activity inhibition – cell lysate, 3D7 strain, counter-screen for P. falciparum growth inhibition project (AID 2304; call rule not given here;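 also: 0% = vehicle and 100% = reference inhibitor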). Conditions: P. falciparum 3D7 crude extract, LDH APAD/NBT absorbance; at 2 µM; hits give high values. Background: The purpose of a counterscreen is to sort out artefacts and off-target activity.
Sequence of L-lactate dehydrogenase (Plasmodium falciparum (isolate CDC / Honduras)) (Q27743 whole entry, looked up): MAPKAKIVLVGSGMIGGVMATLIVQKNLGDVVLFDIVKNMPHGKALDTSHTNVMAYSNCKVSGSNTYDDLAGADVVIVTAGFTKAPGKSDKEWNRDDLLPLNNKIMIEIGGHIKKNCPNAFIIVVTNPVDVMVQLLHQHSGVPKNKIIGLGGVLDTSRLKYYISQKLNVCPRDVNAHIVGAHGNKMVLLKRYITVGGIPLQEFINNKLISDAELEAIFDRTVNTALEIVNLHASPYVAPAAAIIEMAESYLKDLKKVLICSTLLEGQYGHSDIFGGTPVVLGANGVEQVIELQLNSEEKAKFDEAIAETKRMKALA
`CN(C)c1cc2c(Nc3ccc4nc(Cc5ccccc5)[nH]c4c3)ncnc2cn1`: the inhibition was 0%.

As to `Cc1ccc(O)cc1Nc1ccnc2cc(-c3ccccn3)ccc12`, the inhibition was -2%.

Regarding `Nc1ncnc2occ(-c3ccc(NC(=O)Nc4cc(C(F)(F)F)ccc4F)cc3)c12`, the inhibition is -1%.

The record behind these values is PubChem BioAssay.
